# Bioassay records deposited in PubChem BioAssay by Sanford-Burnham Center for Chemical Genomics.
# eIF4H inh: inhibitors of RNA binding by human eIF4H; Q15056; eIF4H fluorescence polarization binding assay; inhibition, % at 35 µM; hit rate 0.94% among 290,000;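 further: calls also rest on retests at 20 µM and on dose response follow-up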
# PABP FP inh: PABP-poly(A) binding inhibition; P11940; PABP-poly(A) RNA binding, fluorescence polarization; inhibition, % at 35 µM; hit rate 1% among 290,000;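 further: calls also rest on retests at 20 µM and on dose response follow-up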
# PABP1 MLLE inh: blocks PAM2 peptide binding to the PABP1 MLLE domain; hit rate 0.36% among 360,000; GST-MLLE / FITC-PAM2 fluorescence polarization; P11940; inhibition, % at 20 µM; in the data active means inhibition above about 35%, passing the limit was not always enough
# CendR NRP1 mod: alters CendR peptide binding to human NRP-1; FAM-RPARPAR peptide binding to NRP-1, fluorescence polarization; inhibition, % at 25 µM; hit rate 0.85% among 360,000; AID 602438;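 active means inhibition or corrected inhibition above about 18%, plus a signal ratio from 0.5 to 1.5, limit read from the data, passing the limit was not always enough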
# Numbers stand for hits; - = inactive; ? = inconclusive; . = no result given; + = active, no number. An excerpt weighted towards active compounds, which were near 2.1% of everything screened. Unless noted, how the calls were made is not given here.
SMILES,eIF4H inh,PABP FP inh,PABP1 MLLE inh,CendR NRP1 mod
CC(=O)Nc1ccc(C2Nc3cc(C)c(C)cc3NC3=C2C(=O)CC(C)(C)C3)cc1 (stereo unspecified),-,-,-,-
Cc1cccc2cc(CN(CCN3CCOCC3)C(=O)Nc3ccccc3F)c(=O)[nH]c12,81.4,+,-,-
Cn1cnc([N+](=O)[O-])c1S(=O)(=O)Oc1ccc(Cl)cc1,.,.,40.7,-
Cc1ccc(/C=C2/NC(=O)N(Cc3ccccc3)C2=O)s1,?,?,-,-
Clc1cccc(-c2nc3ccc(Cl)cn3c2Cc2ccsc2)c1,.,.,-,-
CC(=O)Nc1ccc(NC(=O)C2CC(=O)N(c3ccc(Cl)cc3)C2)cc1 (stereo unspecified),-,-,-,28
O=C(NNS(=O)(=O)c1ccccc1[N+](=O)[O-])c1ccccc1Cl,-,-,-,-
Cc1ccc(S(=O)(=O)NCc2ccncc2)cc1C,-,-,-,22
COC(=O)CC1C(=O)NCCN1C(=S)Nc1ccc(F)cc1 (stereo unspecified),-,-,-,36.1
CS(=O)(=O)c1cccc(C(=O)Nc2nnc(C3=COCCO3)o2)c1,.,.,41,-
CN1/C(=C\C=N\O)C(C)(C)c2ccccc21,-,-,-,-
COc1ccc(NC(=S)NC(NC(=O)c2ccccc2Cl)C(Cl)(Cl)Cl)c([N+](=O)[O-])c1 (stereo unspecified),-,-,38.8,-
Cc1cc2cc(CN(CCN3CCOCC3)C(=O)Nc3ccccc3F)c(=O)[nH]c2cc1C,-,-,-,-
CC(=O)Oc1c(-c2ccc(Br)o2)oc2ccccc2c1=O,-,-,-,-
CCn1nnc2cc(C(=O)N3CCC(C(=O)OC)CC3)ccc21,.,.,-,-
O=C(CN1C(=O)NC2(CCCCC2)C1=O)Oc1ccc2ccc(=O)oc2c1,.,.,-,-
C/C(=N/NC(=O)c1cc2ccccc2cc1O)C1C(=O)c2ccccc2C1=O,-,54.2,-,-
COc1ccc(C(=O)Nc2nnc(CC(=O)N/N=C/c3ccc(O)cc3O)s2)cc1,76,-,-,-
COC1=C(Br)C(=O)c2ncccc2C1=O,.,.,-,36.5
O=C(O)CCCCCNC(=O)Nc1ccc2c(c1)OCCO2,-,-,-,-
CCOc1cc(C(=S)N2CCCC2)ccc1O,-,-,-,-
O=C1c2cccnc2-c2ncccc21,-,-,-,-
Nc1ccc2cccc(O)c2c1,.,.,-,28
Cc1ccc(Nc2cc(C)nc3ccc(C)cc23)cc1,-,-,-,21.0
COc1ccc2[nH]c3c(=O)n(CCCCC(=O)N4CCC(C(N)=O)CC4)c(=S)[nH]c3c2c1,-,-,51.1,-
SMILES,eIF4H inh,PABP FP inh,PABP1 MLLE inh,CendR NRP1 mod
CCNC(=O)C1(C)CCCN(Cc2ccccc2-c2ccccc2)C1 (stereo unspecified),.,.,-,23
CC(C)(CNS(=O)(=O)c1cccs1)N1CCOCC1,.,.,-,-
N#CCCN(CCC#N)S(=O)(=O)c1ccc(C(=O)Nc2nnc(C3=COCCO3)o2)cc1,82,9.6,-,-
CN(C)C(=O)CCc1ccc2c3c([nH]c2c1)[C@]1(C)[C@@H](C(=O)N2CCOCC2)C[C@H](CC(=O)NCCC2=CCCCC2)C(=O)N1CC3,.,.,-,-
CC(C)CN1CCC(=O)N([C@H](CSc2ccc(Br)cc2)Cc2ccccc2)CC1,-,-,-,24.4
COc1ccc(NC(=S)NC(NC(=O)c2ccc(Cl)cc2Cl)C(Cl)(Cl)Cl)c([N+](=O)[O-])c1 (stereo unspecified),-,-,36.2,-
Cc1ccc(S(=O)(=O)C(C#N)c2nc3ccccc3nc2N2CC(C)OC(C)C2)cc1C (stereo unspecified),85.0,89.5,-,-
Nc1ccccc1SC1CC(=O)N(Cc2ccccc2)C1=O (stereo unspecified),+,68,-,-
CC(=O)Nc1ccc(S(=O)(=O)N(C)c2ccc(OCC(=O)OCC(=O)NCc3ccco3)cc2)cc1,-,-,-,-
CS(=O)(=O)c1ccc(C(=O)NCC(c2ccco2)N2CCCCC2)cc1 (stereo unspecified),83,-,-,-
Cn1nc(-c2ccccn2)nc2c(=O)n(C)c(=O)nc1-2,-,-,-,28
CC(N=C1NS(=O)(=O)c2ccccc21)C(=O)NCCCc1ccccc1 (stereo unspecified),-,-,-,-
Cc1cccn2c(=O)c3cc(S(=O)(=O)c4ccccc4)c(=N)n(Cc4ccco4)c3nc12,-,-,-,-
CCCNC(=O)C1(O)c2cc(Br)ccc2NC(=O)N1c1ccc(Cl)cc1 (stereo unspecified),-,-,-,-
C=CCn1c(SCC(=O)c2cc(C)n(C)c2C)nnc1-c1ccncc1,83,-,-,-
CCOC(=O)C(=O)C1=C(N2CCOCC2)/C(=C\c2cccc([N+](=O)[O-])c2)CC1,-,+,-,-
O=C(NC(=S)Nc1ccc2c(c1)OCCO2)c1ccccc1F,-,-,-,-
O=C(O)CCNc1ccc2c(c1)OCCO2,83,89,-,46
Cc1c(Br)cccc1NC(=O)C1(C)CCN1C(C)C (stereo unspecified),.,.,-,-
c1ccc(-c2nc(C3CCCCC3)c3sccc3n2)cc1,.,.,-,28
CC(C)(C)C(=O)NC(=S)Nc1cccc(C(=O)O)c1,-,-,-,-
c1ccc(-c2ccc(-c3nccc4ccccc34)[nH]2)cc1,62,13,.,.
O=C(N/N=C/C=C\c1ccco1)c1cccnc1,62,41,-,-
CCN(CC)c1ccc(-c2n[nH]c(=S)n2-c2ccccc2)cc1,3.4,-,-,-
CC1(C)CC(=O)C2=C(C1)OC(N)=C(C#N)C21CCN(Cc2ccccc2)CC1,?,?,-,-
SMILES,eIF4H inh,PABP FP inh,PABP1 MLLE inh,CendR NRP1 mod
Cc1ccc(C)c(N2CCN(C(=O)c3ccc4nc(-c5ccco5)c(-c5ccco5)nc4c3)CC2)c1,86,-,-,-
O=C(Cc1ccccc1F)c1ccc(O)cc1O,-,-,-,-
Cc1sc(NC(=S)Nc2ccc(F)cc2)c(C(N)=O)c1C,-,-,34.8,-
C=CCOC(=O)Nc1nc(CCNC(=O)OCc2ccccc2)c(C(=O)OC)s1,.,.,.,-
Cc1ccc(-c2noc(CSc3ccccc3)n2)cc1,-,-,-,-
O=C(Nc1ccccc1Cl)C1CCN(S(=O)(=O)c2cccc3nonc23)CC1,-,-,-,-
Cc1cccc(-c2noc(CSc3ccccc3)n2)c1,-,-,-,31
CCc1ccc(N2CC(C(=O)Nc3ccc4c(c3)OCO4)CC2=O)cc1 (stereo unspecified),.,.,-,-
O=C(NN=Cc1ccc(O)c(O)c1)c1ccccc1,.,.,-,-
COc1ccccc1C(=O)COC(=O)CSC(C)C(=O)Nc1cc(C)on1 (stereo unspecified),.,.,-,-
COc1ccc(CNC(=O)C[C@H]2C[C@H](C(=O)N3CCOCC3)[C@@]3(CCC4CCCC4)c4[nH]c5cc(CCC(=O)N(C)C)ccc5c4CCN3C2=O)cc1OC,.,.,-,-
Cc1ccc(OCC(=O)NC(=S)Nc2cccc(NC(=O)c3ccc(Cl)cc3Cl)c2)cc1,-,-,-,-
CCCCN1C(=O)C(CC(=O)NC2CC2)CC(C(=O)N(CC)CC)=C1C (stereo unspecified),.,.,-,-
S=c1[nH]nc(-c2n[nH]c3c2CCC3)n1/N=C/C=C/c1ccco1,90,68,-,-
CC(=O)c1cccc(NC(=S)NC(=O)c2ccccc2C)c1,-,-,-,-
O=C(O)c1cccc2c1-c1ccc(Cl)cc1C2=O,.,.,-,-
O=C(O)c1cc(S(=O)(=O)O)cc(Nc2c3ccccc3nc3ccccc23)c1O,98,41,-,-
CCc1ccccc1NC(=O)CCS(=O)(=O)c1ccc(OC)cc1,54,-,-,-
CSc1nc(=S)n(-c2cc(C)ccc2C)c(C)c1C(C)=O,-,-,-,-
